Screening results (PubChem BioAssay)
This is a sample that favours compounds with a hit; in the whole collection about 12% have one here.
BAZ2B inh: qHTS Assay for Inhibitors of BAZ2B; Bromodomain adjacent to zinc finger domain protein 2B (Homo sapiens), Q9UIF8; AlphaScreen BAZ2B-H3K14Ac peptide displacement; Potency, µM (highest dose often 114 µM), inactives show at the highest dose activity change, negative = inhibition, usual class: inhibitors; actives 4.4% (n = 360,000); further: on the % scale 0 is the no-effect control and ±100 the full control effect; nearly all actives have a fitted effect of over 60% in size
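BAZ2B 50 nM plus b-H3(5-23)K14Ac 50 nM, PBS pH 7.4/0.01% Tween-20, 30 min RT; compound added (max 110 uM), 30 min RT; streptavidin donor/Ni-chelate acceptor beads 10 ug/mL final, 20 min dark; AlphaScreen read.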
Sfp inh: qHTS Assay for Inhibitors of Bacillus subtilis Sfp phosphopantetheinyl transferase (PPTase); 4'-phosphopantetheinyl transferase ffp (Bacillus subtilis), Q9F4F7; Biochemical Sfp PPTase activity, qHTS; Potency, µM, without a hit: largest response in the series, negative = inhibition, hits mostly inhibitors; actives 3.5% (n = 310,000);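 further: the enzyme is Sfp with the accession as filed and its product quenches rhodamine fluorescence; 0% = enzyme reaction without inhibitor and -100% = no enzyme wells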
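Fluorescence-quenching assay with 15 nM Sfp, 5 uM rhodamine-CoA and 12.5 uM BHQ-2-labelled ybbR peptide in pH 7.6 Hepes/MgCl2 buffer. Enzyme was pre-incubated with compound for 15 min at room temperature. Rate was taken from the 30-min fluorescence change (525/598 nm).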
HP1b binding inh: HTS for Inhibitors of HP1-beta Chromodomain Interactions with Methylated Histone Tails. Chromobox protein homolog 1 (Homo sapiens), P83916. AlphaScreen HP1-beta / biotin-H3K9me3 peptide binding. Potency, µM (doses to about 114 µM), inactives show at the top dose activity change, negative = inhibition, usual class: inhibitors. actives 0.56% (n = 390,000); further: nearly all actives have a fitted effect of over 70% in size
Target sequence (P83916 whole entry, looked up): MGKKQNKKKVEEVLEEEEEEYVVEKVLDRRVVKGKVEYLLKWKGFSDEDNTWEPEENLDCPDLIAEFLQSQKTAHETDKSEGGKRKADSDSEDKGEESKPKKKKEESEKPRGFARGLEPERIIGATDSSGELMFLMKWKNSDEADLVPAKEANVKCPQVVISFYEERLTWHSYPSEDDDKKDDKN
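AlphaScreen: HP1-beta (50 nM) preformed 30 min with biotin-H3(1-18)K9me3 peptide (50 nM) in PBS pH 7.4, 0.01% Tween-20. Compound added for 30 min at RT, then streptavidin donor/nickel chelate acceptor beads (10 ug/mL) for 30 min.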
G9a inh: qHTS Assay for Inhibitors of Histone Lysine Methyltransferase G9a | G9a H3K9 monomethylation, AlphaScreen, 2 h | Histone-lysine N-methyltransferase EHMT2 (Homo sapiens), Q96KQ7 | Potency, µM (doses to about 102 µM), for inactives: at the highest dose activity, negative = inhibition, actives largely listed as inhibitors | actives 8.8% (n = 350,000) | AID 504332, 2011; further: on the % scale 0 is the no-effect control and ±100 the full control effect; nearly all actives have a fitted effect of over 75% in size
Target sequence (Q96KQ7 913-1193 limits assumed): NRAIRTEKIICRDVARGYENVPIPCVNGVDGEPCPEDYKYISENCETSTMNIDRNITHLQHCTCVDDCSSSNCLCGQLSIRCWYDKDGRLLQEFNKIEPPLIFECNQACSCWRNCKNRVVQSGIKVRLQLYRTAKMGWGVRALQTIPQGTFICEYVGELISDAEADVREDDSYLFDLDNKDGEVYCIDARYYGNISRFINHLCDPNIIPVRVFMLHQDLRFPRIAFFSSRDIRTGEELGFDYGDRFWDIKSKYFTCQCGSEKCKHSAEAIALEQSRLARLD
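Using a bead-based AlphaScreen, monomethylated H3K9 product from 2 h room-temperature reactions (G9a 20 nM, peptide 500 nM, SAM 20 uM) was detected with 0.5 ug/mL rabbit anti-H3K9me1 antibody.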
JMJD2A Tudor inh: qHTS Assay for Inhibitors of JMJD2A-Tudor Domain; actives 4.4% (n = 390,000); AlphaScreen JMJD2A-Tudor / H3K4me3 peptide binding; AID 504339, 2011; Potency, µM (highest dose often 114 µM), without a hit: at the top dose activity change, negative = inhibition, most hits filed as inhibitors; further: on the % scale 0 is the no-effect control and ±100 the full control effect; nearly all actives have a fitted effect of over 50% in size
* marks the source's active call; other numbers are inactive results; ? = inconclusive; / = not tested or not shown; [ ] = another dose, or the depositor's remark. The call rests on the fitted dose curve; in most records, active means well fitted curve in the direction sought with a large enough effect; inconclusive means small, poorly fitted or top-dose-only effect, or another doubt; inactive means no such curve, though single readings can be large; an effect the other way counts as inactive or inconclusive. Potency means the concentration at half of the fitted maximal effect.

SMILES	BAZ2B inh	Sfp inh	HP1b binding inh	G9a inh	JMJD2A Tudor inh
COc1ccc(OC)c(C2C=C(C34CC5CC(CC(C5)C3)C4)NC(=S)N2)c1 (stereo not drawn)	31.6µM*	-7.9%	?	?	?
CCN(CC)CC(O)Cn1c(C)c(-c2ccccc2)c2cc([N+](=O)[O-])ccc21 (stereo not drawn)	?	-14.8%	-12.4%	44.7µM*	?
CCc1ccc2nc(N(CCCN(C)C)C(=O)c3ccc(S(=O)(=O)N4CCCC4)cc3)sc2c1	-30.3%	0.9%	18.5%	50.1µM*	-35.3%
Cc1cccc(N(C)C(=O)Cn2c(=O)oc3cc(S(=O)(=O)N4CCCCC4)ccc32)c1	-1.4%	/	7.7%	5.2%[59 µM]	-17.5%
CC(C)CS(=O)(=O)c1oc(-c2ccc(F)cc2)nc1S(=O)(=O)c1ccccc1	-2.6%	/	51.9%	?	-11.5%
O=C(CNC(=O)c1ccc([N+](=O)[O-])cc1)OC(C(=O)Nc1cc(C(F)(F)F)ccc1Cl)c1ccccc1 (stereo not drawn)	/	/	/	/	-21.9%
COc1ccc(OC)c(S(=O)(=O)NC2CCN(Cc3ccccc3)CC2)c1	0.6%	4.1%	52.7%	1.8%[12.7 µM]	-17.4%
N#CC1=C(N)OC2=C(C(=O)CCC2)C1c1ccccc1 (stereo not drawn)	/	15.3%	14.4%	8.8%[59 µM]	-18.7%
O=C(COC(=O)Cc1ccc(Br)cc1)NCc1ccc2c(c1)OCO2	-5.2%	/	-0.2%	9.8%	-11.6%
CC(C(=O)N1c2ccccc2CC1C)N1CCN(S(=O)(=O)c2ccccc2F)CC1 (stereo not drawn)	28.2µM*	/	?	?	3.55µM*
CN(Cc1nc2ccccc2[nH]1)C(=O)C1CCC(=O)N(CCc2cccc(F)c2)C1 (stereo not drawn)	-13.5%	16.0%	7.2%	-5.4%	-10.9%
Cc1ccc(-n2c(SCCN)nnc2-c2cccc(C)c2)cc1	79.4µM*	-3.8%	42.9%	4.8%[59 µM]	-16.2%[11.4 µM]
COC1=C2C[C@H](C)C[C@H](OC)[C@@H](O)[C@@H](C)C=C(C)[C@H](OC(N)=O)[C@@H](OC)C=CC=C(C)C(=O)NC(=CC1=O)C2=O	/	/	16.3%	/	?
C#CCOCCOCCOCCNc1nc(N2CCN(C(=O)CCCCCCCCCCNC(=O)[C@H]([C@@H](C)CC)n3cc(CCCCN=C(N)N)nn3)CC2)nc(N2CCN(C(=O)CCCCCCCCCCNC(=O)[C@@H]([C@H](C)O)n3cc(C)nn3)CC2)n1	?	/	?	11.8%[2.33 µM]	56.2µM*
CCC(=O)NC(c1ccc(Cl)cc1Cl)c1ccc2cccnc2c1O (stereo not drawn)	-4.6%	6.8%	40.3%	16.5%	-28.1%
O=C(C1=C(O)C(=O)N(CCN2CCOCC2)C1c1ccco1)c1cc2ccccc2o1 (stereo not drawn)	?	7.6%	54.3%	31.6µM*	-4.1%
Cc1cc2n(n1)SC(Nc1ccccc1)N2 (stereo not drawn)	-33.4%	-21.6%	?	1.78µM*	7.94µM*
CC(C)(C)Nc1oc(-c2ccccc2)nc1-c1ccccc1	/	7.8%	/	/	/
COc1cccc(-n2c(SCC(=O)Nc3cc(C)on3)nc3ccccc3c2=O)c1	-5.0%	15.9%	26.5%	15.4%[59 µM]	-9.9%
O=C(CCCl)Nc1nc2c(s1)CCc1ccccc1-2	-29.5%	?	-14.0%	50.1µM*	-31.5%
Cc1nn(-c2ccc(N3CCOCC3)nn2)c(C)c1CCC(=O)N1CCN(C)CC1	-15.8%[57.1 µM]	6.5%	40.9%	4.0%	3.1%
CCOC(=O)c1c(NC(=O)COC(=O)c2cnccn2)sc(C(=O)NC)c1C	-6.1%	/	19.9%	7.9%[0.501 µM]	-13.6%
O=C(Cc1cccs1)NC1CC(=O)N(c2ccccc2)C1 (stereo not drawn)	2.3%	/	18.5%	-5.8%[59 µM]	2.9%
CC(C)C[C@@H](CC(=O)N[C@@H](CCC(=O)O)CC(=O)O)NC(=O)[C@@H]1CCCC[C@H]1NC(=O)C[C@H](CCCN)NC(=O)C[C@H](CO)NC(=O)[C@@H]1CCCC[C@H]1N	/	-16.3%	/	/	/
COc1ccc(CCNC(=O)CSc2nnc(CNC(=O)c3c(F)cccc3Cl)o2)cc1OC	-16.3%	13.0%	22.7%	6.7%	-14.3%
SMILES	BAZ2B inh	Sfp inh	HP1b binding inh	G9a inh	JMJD2A Tudor inh
O=C(Oc1ccc(C(=S)N2CCOCC2)cc1)c1cc([N+](=O)[O-])cc([N+](=O)[O-])c1	-26.7%	-4.0%	39.8%	35.5µM*	-31.8%
CC(C)OCCCN1CN(S(=O)(=O)c2ccccc2)c2nc3ccccc3nc21	?	5.1%	45.3%	31.6µM*	-6.4%
COC(=O)c1cccc(NC(=O)COC(=O)CSc2nc(C)cc(C)n2)c1	-3.2%	3.0%	25.6%	-0.1%[59 µM]	-20.5%
CCN1/C(=C\C=C2\C(=O)N(C)C(=S)N2C)Sc2ccccc21	/	39.8µM*	?	?	-29.3%[11.4 µM]
Cc1ccc(CNC(=O)CCC2CCCN(Cc3cccc4cccnc34)C2)o1 (stereo not drawn)	?	-15.1%	2.5%	39.8µM*	-32.4%
O=C(O)c1ccc(-n2c(-c3ccc(Br)cc3)n[nH]c2=S)cc1	-25.1%	?	31.5%	?	7.08µM*
O=S(=O)(NCCNS(=O)(=O)c1cccs1)c1cccs1	-27.6%	19.9%	44.4%	65.0%[59 µM]	-9.0%
Cc1ccc(C2=NNC(c3cccc(F)c3)S2)cc1 (stereo not drawn)	-28.2%	10.2%	39.1%	?	-12.3%
COc1ccc(C(Nc2cc(C)ccn2)c2ccc3ccc(C)nc3c2O)cc1 (stereo not drawn)	-25.0%	5.6%	-12.7%	3.98µM*	?
O=C(CCC1N=C2c3ccccc3N=C(SCc3ccccc3Cl)N2C1=O)N1CCN(c2ccccc2)CC1 (stereo not drawn)	?	/	-8.9%	?	?
Cc1nc(/C(=N/O)C(N)=O)cs1	50.1µM*	56.2µM*	9.1%	12.6µM*	-14.7%[11.4 µM]
O=[N+]([O-])c1ccc(S(=O)(=O)Nc2cccc(-c3ccc(N4CCOCC4)nn3)c2)cc1	-26.2%	/	9.2%	25.1µM*	-15.2%
COc1ccc(CNC(=S)N2CCN(S(=O)(=O)c3cccc(F)c3)CC2)cc1	-14.4%	13.8%	-1.1%	/	-19.3%
O=C(Nc1ccccc1)Nc1cc(S(=O)(=O)N2CCOCC2)ccc1N1CCCC1	1.2%	?	?	?	-29.1%
O=C(c1ccc([N+](=O)[O-])cc1[N+](=O)[O-])N1CCc2ccccc21	?	3.5%	4.5%	/	-29.2%
CC(=O)OCC(=O)[C@@]12OC3(CCCC3)OC1CC1C3CCC4=CC(=O)C=C[C@@]4(C)[C@]3(F)C(O)C[C@]12C (stereo partly drawn)	/	-6.5%	/	-3.8%[2.33 µM]	/
CC1(C)Cc2c(c(-c3ccco3)nc3sc4c(NCC5CCCO5)ncnc4c23)CO1 (stereo not drawn)	5.3%	20µM*	4.4%	-19.1%[59 µM]	?
CCOc1ccc2c(c1)-c1c(ssc1=S)C(C)(C)N2	10µM*	-27.9%	?	10µM*	25.1µM*
N#C/C(N=Nc1ccccc1O)=N\Nc1ccccc1O	11.2µM*	/	15.8µM*	?	22.4µM*
